For 45 compounds, inhibition results are on record in PubChem BioAssay AID2014 (Sanford-Burnham Center for Chemical Genomics, 2009).

The campaign covered roughly 290,000 compounds. About 3,000 (1%) were called active. The rule behind the calls is not given here. The list comes from a sample in which actives are over-represented; it also holds similar structures and randomly drawn compounds.

The target in the test is Polyadenylate-binding protein 1 (Homo sapiens) (UniProt P11940). In words: PABP poly(A) RNA binding inhibitors, primary screen, biochemical, fluorescence polarization, uHTS (AID 2014).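 Note: calls also rest on retests at 20 µM and on dose response follow-up.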 The following applies: stronger effect = higher value. A general note: Fluorescence polarisation rises when a labelled molecule tumbles more slowly, as on binding a larger partner.
Polyadenylate-binding protein 1 (Homo sapiens), sequence (P11940 whole entry, looked up): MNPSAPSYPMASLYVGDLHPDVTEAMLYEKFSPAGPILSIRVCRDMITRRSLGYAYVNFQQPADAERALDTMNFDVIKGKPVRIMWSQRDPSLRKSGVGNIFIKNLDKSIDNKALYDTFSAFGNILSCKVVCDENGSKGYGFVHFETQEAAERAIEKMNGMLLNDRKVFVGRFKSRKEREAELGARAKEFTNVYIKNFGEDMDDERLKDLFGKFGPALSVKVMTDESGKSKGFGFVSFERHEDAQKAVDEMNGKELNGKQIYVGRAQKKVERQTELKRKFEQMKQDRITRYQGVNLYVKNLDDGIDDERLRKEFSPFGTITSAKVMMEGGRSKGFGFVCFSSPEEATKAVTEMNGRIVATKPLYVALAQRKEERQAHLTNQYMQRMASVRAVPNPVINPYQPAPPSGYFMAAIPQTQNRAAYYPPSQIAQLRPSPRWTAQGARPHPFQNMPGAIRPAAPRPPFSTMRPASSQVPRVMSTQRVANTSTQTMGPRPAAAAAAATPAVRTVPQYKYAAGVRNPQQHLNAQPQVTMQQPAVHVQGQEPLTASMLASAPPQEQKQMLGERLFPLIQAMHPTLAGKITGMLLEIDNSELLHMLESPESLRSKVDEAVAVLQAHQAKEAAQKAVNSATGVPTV

For orientation: inhibition means the change of the read-out against control, counted positive when it falls. As to `O=C(CCc1nnc2ccc(NCCCN3CCCC3=O)nn12)NCc1ccccc1Cl`, the inhibition (at 35 µM) is 2.5% (inactive).

Consider `COc1ccc(OC)c(-n2nnnc2SCC(=O)Nc2cc(C)ccc2OC)c1`, for which the inhibition (at 35 µM) was 2.6% (inactive).

Consider `COc1ccc(C)cc1-n1nnnc1SCC(=O)c1cc(C)n(Cc2ccco2)c1C`, for which, where the note is “at 35 µM”, the inhibition is 51.1% (active).

As to `NNC(=O)c1cnn(-c2ccccc2)c1C(F)(F)F`, under “at 35 µM”, the inhibition was 10.3% (inactive).

As to `COC(=O)c1c(NC(=O)c2c(Cl)cnn2C)sc(C)c1C`, the inhibition (at 35 µM) is -5.8% (inactive).

For the compound `O=C(NCCCc1ccccc1)c1cc(COc2c(F)cccc2F)on1`, under “at 35 µM”, the inhibition is -3.7% (inactive).

Turning to `Fc1ccccc1N=C1Nc2cccc3cccc1c23`, the inhibition (at 35 µM) is -10.8% (inactive).

With `Cc1ccc(C)c(SCc2nc3sc(C(=O)O)c(C)c3c(=O)[nH]2)c1`, the inhibition (at 35 µM) was -4% (inactive).

As for `CCC(CC)C(=O)N1CCN(c2cccc(C)c2C)CC1`, the inhibition (at 35 µM) is -1.2% (inactive).

Consider `Cc1cccn2c(=O)c3cc(C(=O)NCC4CCCO4)c(=N)n(Cc4ccc(F)cc4)c3nc12` (stereo not given), for which the inhibition (at 35 µM) was -1% (inactive).

As to `COc1ccccc1C(=O)Nc1ccnn1C1CCN(C(=O)C(C)(C)C)CC1`, the inhibition (at 35 µM) was 8.7% (inactive).

For the compound `C[N+]1(CCNC(=O)/C=N/O)CCCCC1`, the inhibition (at 35 µM) is 63.4% (active).

Take `CC(C)(C)C1CCC(C(=O)NCC(c2cccs2)N2CCOCC2)CC1` (stereo not given): the inhibition (at 35 µM) was 15.6% (inactive).

On to `CC1(C(=O)NCCc2c[nH]c3ccccc23)C=CC2(CCCCC2)N1C(=O)c1ccccc1` (stereo not given), for which, for the setting “at 35 µM”, the inhibition was 4.3% (inactive).

For `COC(=O)/C=C\C(=O)Nc1cccc([N+](=O)[O-])c1`, the inhibition (at 35 µM) is 9.4% (inactive).

Turning to `COc1ccc(-n2c(=O)[nH]c3cc(C(=O)NCCc4ccc(OC)c(OC)c4)ccc3c2=O)c(OC)c1`, the inhibition (at 35 µM) is 11% (inactive).

In the case of `O=C(CCC1CCN(C(=O)c2cccc(Cl)c2F)CC1)Nc1ccccc1`, the inhibition (at 35 µM) is -10.6% (inactive).

Turning to `CS(=O)(=O)c1ccc2c(c1)SC1=NC(=O)/C(=C/c3ccco3)C(=N)N12`, the inhibition (at 35 µM) is 91% (active).

As to `COc1ccc(N2C(=O)C3CCCN3C2c2cccc(OC)c2)cc1` (stereo not given), the inhibition (at 35 µM) is -1.1% (inactive).

Turning to `CCCS(=O)(=O)N1CCN=C1SCc1cccc(F)c1`, for the setting “at 35 µM”, the inhibition was -1.7% (inactive).

With `Cc1ccc(-n2c(O)c(C=Nc3ccc(S(=O)(=O)Nc4ncccn4)cc3)c3ccccc3c2=O)cc1C`, the inhibition is, setting by setting: (at 35 µM) -8.1% (active); (confirmation repeats, at 20 µM) 94.9%.

As to `O=C(CSc1ncccn1)N1CCCC1`, the inhibition (at 35 µM) is 9.6% (inactive).

For the compound `CCC(CC)c1nnc(NC(=O)/C=C/c2ccco2)s1`, the inhibition runs as follows: (at 35 µM) 10% (inactive); (confirmation repeats, at 20 µM) 1.7%.

As for `COc1cccc(N(C(=O)CNC(=O)c2ccco2)C(C(=O)NC2CCCCC2)c2cccnc2)c1` (stereo not given), the inhibition (at 35 µM) is 10.1% (inactive).

As to `Cc1cc2ccccn2c1C(=O)c1cccc(F)c1`, the inhibition (at 35 µM) was 2.5% (inactive).

For `Cc1cc(C)c(C(N)=O)c(Cl)n1`, the inhibition runs as follows: (at 35 µM) 74.6% (active); (confirmation repeats, at 20 µM) 79.1%.

Regarding `O=C(c1cc(-c2ccc(O)cc2)on1)N1CCOCC1`, the inhibition (at 35 µM) was 2.9% (inactive).

In the case of `COC(=O)CCCC1=CC2=CC(=O)C(C)(OC(=O)c3cccs3)C(=O)C2=CN1CC1CC1` (stereo not given), the inhibition (at 35 µM) was 32.8% (inactive).

As to `COc1cc(/C=C(\C#N)C(=O)Nc2ccc3ccccc3c2)c([N+](=O)[O-])cc1OC`, the inhibition is -2.3% (active) (at 35 µM) and 70.5% (confirmation repeats, at 20 µM).

For the compound `O=C(CSc1ncn[nH]1)N/N=C/c1ccc(F)cc1`, the inhibition (at 35 µM) was -7.9% (inactive).

On to `CN1C(=O)/C(=C\c2ccc(-c3ccccc3)o2)SC1=S`, for which, where the note is “at 35 µM”, the inhibition was 19.8% (inactive).

Consider `CCOc1ccc(N(C)S(=O)(=O)c2cnc[nH]2)cc1`, for which, under “at 35 µM”, the inhibition is -4.6% (inactive).

For `Cc1cc2c(=O)n(CC(=O)NCC(=O)Nc3ccc(C(C)C)cc3)cnc2s1`, the inhibition (at 35 µM) is 9.1% (inactive).

In the case of `CCCN(c1ccc(C)cc1)c1nc(=O)c2cccnc2s1`, the inhibition (at 35 µM) is 71.4% (active).

Regarding `CC(NC(=O)c1cc(=O)[nH]c2ccccc12)c1ccc(F)cc1F` (stereo not given), the inhibition (at 35 µM) was 12.3% (inactive).

In the case of `Cc1ccc(S(=O)(=O)N2CCC(Oc3ccc(-n4cnnn4)cc3)CC2)cc1`, the inhibition (at 35 µM) is 6.3% (inactive).

Consider `Cc1ccc(C(=O)Oc2coc(CSc3nnc(NC(=O)c4cccs4)s3)cc2=O)cc1C`, for which the inhibition is -2.3% (active) (at 35 µM) and 88.5% (confirmation repeats, at 20 µM).

In the case of `COc1ccc(-c2csc(Nc3ccc(O)cc3)n2)cc1`, the inhibition (at 35 µM) is 6.1% (inactive).

Turning to `Cc1ccc(C2Nc3cccc4cccc(c34)N2)cc1`, under “at 35 µM”, the inhibition is 39.9% (inactive).

Regarding `Cn1ncc(Br)c1C(=O)NC1CCCC1`, the inhibition (at 35 µM) is 2.8% (inactive).

Turning to `COC(=O)c1cnn2c(C(F)(F)F)cc(-c3ccco3)nc12`, the inhibition (at 35 µM) was 23.9% (inactive).

`CCOC(=O)CNC(=O)CSc1nc2cccnc2n1CC`: the inhibition (at 35 µM) was 23.1% (inactive).

In the case of `COc1ccccc1OCCCC(=O)Nc1ccc2c(c1)OCCO2`, the inhibition (at 35 µM) is 3.8% (inactive).

Take `Cc1cc(NC(=O)CN2CCCC(C)C2)n(-c2nc3ccccc3s2)n1` (stereo not given): where the note is “at 35 µM”, the inhibition is 5.3% (inactive).

For the compound `CCN(CC)c1ccc(/C=N/NC(=O)c2cnccn2)c(O)c1`, the inhibition (at 35 µM) was -7.1% (inactive).
